# In ChEMBL document CHEMBL1201862, “PubChem BioAssay data set” (2004):
# These assays gave more results; the selection is not random.
# Molecular target: Pyruvate kinase PKM (Homo sapiens) (UniProt P14618)
# Assay: Confirmation Concentration-Response Assay for Activators of Human Muscle isoform 2 Pyruvate Kinase: for Probe SAR.
# Format: functional
# Pyruvate kinase PKM (Homo sapiens), sequence (P14618 2-531 limits assumed): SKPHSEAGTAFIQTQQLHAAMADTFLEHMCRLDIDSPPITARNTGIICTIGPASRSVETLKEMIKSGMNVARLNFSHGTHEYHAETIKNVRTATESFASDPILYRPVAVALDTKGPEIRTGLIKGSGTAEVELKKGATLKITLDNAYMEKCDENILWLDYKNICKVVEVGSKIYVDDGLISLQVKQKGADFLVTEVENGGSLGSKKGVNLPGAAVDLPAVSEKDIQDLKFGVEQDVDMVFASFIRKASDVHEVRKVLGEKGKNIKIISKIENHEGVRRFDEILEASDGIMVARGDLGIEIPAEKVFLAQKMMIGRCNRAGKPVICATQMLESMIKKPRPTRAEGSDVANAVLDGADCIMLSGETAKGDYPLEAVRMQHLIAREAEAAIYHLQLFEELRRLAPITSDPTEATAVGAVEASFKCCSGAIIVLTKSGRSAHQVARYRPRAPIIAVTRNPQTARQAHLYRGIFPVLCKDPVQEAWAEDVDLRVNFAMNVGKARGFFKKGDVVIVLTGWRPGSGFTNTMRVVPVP
compound,measurement,value
C[N+](C)(C)c1cccc(S(=O)(=O)N2CCCN(S(=O)(=O)c3ccc4c(c3)OCCO4)CC2)c1,Potency,16.3 µM (active)
